In all, about 290,000 compounds went through this assay and about 370 (0.13%) were called active. The list comes from a sample in which actives are over-represented; it also holds similar structures and randomly drawn compounds. Measured potencies and affinities stand elsewhere. A number with no mark means an inactive call.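 Rule for the calls: active = spots per cell inhibited over 60%, with over 100 cells counted and total cytoplasm intensity under 500,000; inconclusive = wells with under 100 cells, flagged as likely toxic; inactive = the rest.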
These compounds were tested against G-protein coupled receptor 55 (Homo sapiens) (UniProt Q9Y2T6) (assay: inhibition of LPI-stimulated GPR55 beta-arrestin translocation – imaging, U2OS, beta-arrestin-GFP, LPI agonist, primary screen (AID 2013;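 note: U2OS cells stably carrying GPR55 and arrestin-GFP stimulated by 5 µM LPI near EC80; imaged beta-arrestin-GFP aggregate spots per cell after agonist stimulation; plate controls were LPI-stimulated DMSO wells for no effect and DMSO wells without LPI for full effect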)). Details: LPI antagonism, at 10 µM, hits give high values.
Sequence of G-protein coupled receptor 55 (Homo sapiens) (Q9Y2T6 whole entry, looked up): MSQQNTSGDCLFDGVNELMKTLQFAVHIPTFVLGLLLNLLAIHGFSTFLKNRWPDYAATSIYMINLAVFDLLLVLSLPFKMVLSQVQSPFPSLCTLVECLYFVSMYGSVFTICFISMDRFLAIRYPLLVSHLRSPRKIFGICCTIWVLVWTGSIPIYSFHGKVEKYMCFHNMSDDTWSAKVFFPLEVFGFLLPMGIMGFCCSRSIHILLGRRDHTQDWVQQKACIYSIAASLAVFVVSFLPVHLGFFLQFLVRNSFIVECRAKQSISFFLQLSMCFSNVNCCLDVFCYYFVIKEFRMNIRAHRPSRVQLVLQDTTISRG

Structure (SMILES)	inhibition
O=C(N/N=C/c1ccc(O)cc1)c1cc(C23CC4CC(CC(C4)C2)C3)[nH]n1	-6.9%
Cc1ccc(N/N=C(\C#N)C(=N)N2CCCCC2)cc1	2.6%
COc1cc(C(=O)N2CCN(C(=O)c3cccc4ccccc34)CC2)cc(OC)c1OC	4.5%
CCc1nc(NC(=O)Cc2csc(C)n2)sc1C(=O)OC	14.5%
C=C(C)CSc1nc2ncc(Cl)cc2[nH]1	17.6%
Cc1cc(/C=N/Nc2ccc([N+](=O)[O-])cn2)c(C)n1-c1ccccc1	13.4%
O=C(COC(=O)c1cc(=O)[nH]c(=O)[nH]1)Nc1cccc(S(=O)(=O)N2CCCCC2)c1	-7.4%
CC1(C(=O)N(Cc2ccccc2)Cc2ccccc2)CC1(Br)Br (stereo not given)	80.9% (active)
CC(=O)C1=C(C)NC(SCC(=O)c2ccccc2)=C(C#N)C1c1ccco1 (stereo not given)	16.3%
CCOc1ccc(C(=O)NC(=S)N(Cc2ccccc2)Cc2ccccc2)cc1	8.8%
COc1ccc(CNC(=O)CCc2c(C)nc3cc(-c4ccccc4OC)nn3c2C)cc1	12.4%
Cc1cc2nc(-c3ccc[nH]c3=O)n(Cc3cccc(F)c3)c2cc1C	8.3%
O=C(N/N=C\c1ccncc1)c1ccc(Br)s1	-6.3%
CCOCc1nnc(NC(=O)c2cc(OC)c(OC)cc2[N+](=O)[O-])s1	1.7%
COc1ccc([N+](=O)[O-])cc1N(CC(=O)NCCC1=CCCCC1)S(C)(=O)=O	0.4%
Cc1cc(C(F)(F)F)nc(-n2cc(-c3ccccc3)nn2)n1	7.4%
CC(C)(C)c1ccc(CN2C3=NCCCN3c3ccccc32)cc1	29.1%
CCOC(=O)C1=C(C)NC(C)=C(C(=O)OCC)C1c1ccc(C)o1	10.1%
COc1cccc(-n2c(=O)c3sccc3n(CC(=O)NC3CCCCC3)c2=O)c1	-10.7%
N#Cc1c(N)nc2c(c1-c1cccc(O)c1)CCCCCC2	76% (active)
COc1ccc(C)cc1NS(=O)(=O)c1cn(C)nc1C	3.9%
CCOC(=O)C1C(C(=O)OCC)C1(c1ccccc1)c1ccccc1 (stereo not given)	94.1% (active)
COC(=O)c1cccc(NC(=O)CSc2nc3cccnc3n2C)c1	16.9%
COc1ccc(C(=S)N2CCOCC2)cc1OC(=O)c1ccc([N+](=O)[O-])cc1[N+](=O)[O-]	6.8%

Structure (SMILES)	inhibition
O=C(Nc1ccnn1C1CCN(Cc2cc3ccccc3[nH]2)CC1)C1CCOC1 (stereo not given)	1.9%
CCc1ccc2c(c1)cc(CN(C(=S)Nc1ccccc1C)C1CC1)c1nnnn12	-0.7%
Cc1cc(=O)c(C(=O)O)nn1-c1ccccc1C(F)(F)F	-0.4%
COc1cc(CNCCO)cc(Cl)c1OCc1ccc(Cl)cc1Cl	83.3% (active)
C/C(CC(=O)N1CCN(C=O)CC1)=N\NC(=O)c1cc2ccccc2cc1O	5.8%
CCOC(=O)c1cc(C#N)c(Oc2cccc(C(F)(F)F)c2)nc1-c1ccccc1	10%
CCOC(=O)c1c(NC(=O)c2ccncc2)sc(C)c1C	-0.7%
CCCCC1(CC(=O)OC)C(=O)N(c2ccccc2)N(c2ccccc2)C1=O	-3.2%
CCOC(=O)c1c(CN(C)C)n(-c2ccccc2)c2cc(Br)c(O)cc12	3.4%
Cc1ccc(NC(=O)Nc2cnccn2)c(C)c1	1.4%
O=C(O)c1cc(-c2ccc(/C=C3/SC(=S)N(Cc4ccccc4)C3=O)o2)ccc1Cl	61.2% (active)
CNC(=S)NN(c1ccccc1)c1ccccc1	5.4%
O=C(Nc1ccccc1)c1nnsc1S(=O)(=O)c1ccc(Cl)cc1	4.3%
CCOC(=O)c1c(-c2ccccc2)oc2ccc(O)cc12	-6%
C=CCN(C(=O)CNC(=O)c1ccco1)C(C(=O)NC1CCCCC1)c1ccccc1 (stereo not given)	-5.9%
COc1ccc(-c2cn[nH]c2-c2ccc(OCC(=O)NN)cc2O)cc1	-13.4%
CN1C2CCC1/C(=C\c1ccccc1Cl)C(=O)/C2=C\c1ccccc1Cl	-4.7%
CCOc1ccccc1NC(=O)NCCc1c[nH]c2ccccc12	5.7%
COC(=O)C1=CC(C(=O)c2cccs2)=NN(c2ccc(OC)cc2)C1C(=O)OC (stereo not given)	7.5%
CCCCCCOc1ccc(OCC(O)CN2C(=O)NC(C)(C)C2=O)cc1 (stereo not given)	-5.4%
CC(NCC(O)COCc1ccc(Cl)cc1)c1ccccc1 (stereo not given)	0.4%
CCOc1ccc(/C=N/n2c(-c3ccccc3)n[nH]c2=S)cc1	-1.8%
Cc1cc(OCC(=O)Nc2ccc(CN3CCOCC3)cc2)c2c(C)c(C)c(=O)oc2c1	18.4%
Cc1ccc(NC(=O)CN(C)C(=O)CCOc2cccc(C)c2)cc1	7.3%

Structure (SMILES)	inhibition
Cc1nc(N2CCN(C(=O)c3cccs3)CC2)c2c3c(sc2n1)CCCC3	36.3%
COc1ccccc1NC(=S)NC(NC(=O)c1ccco1)C(Cl)(Cl)Cl (stereo not given)	3.2%
CC(=O)NC(=S)Nc1cccc2ccc(C)nc12	-6.6%
Cc1ccc(OCCCn2ccnc2)c([N+](=O)[O-])c1	11.8%
Cc1cccn2c(=O)c3cc(C(=O)NCc4ccco4)c(=N)n(C4CCCCC4)c3nc12	50%
O=C(O)CSc1nc2ccccc2n1-c1ccccc1	6.1%
O=C(NC1CCN(Cc2ccc(F)cc2)CC1)c1ccccc1	6.4%
Cc1cc(Nc2ccc(Cl)cc2)nc(NCc2ccccc2)n1	13.1%
CCOc1ccc(-n2nc3c(=O)[nH]nc(C)c3c2C)cc1	7.8%
CCC(C)NC(=O)C(Sc1ccccc1)c1ccccc1 (stereo not given)	-0.3%
O=S(=O)(c1ccccc1F)N1CCC(c2nc3ccccc3[nH]2)CC1	-18.2%
COc1cccc(/C=N/NC(=O)c2cc(C34CC5CC(CC(C5)C3)C4)[nH]n2)c1	14.9%
CC(C)C[C@H](NC(=O)c1[nH]cnc1C(=O)Nc1ccc(CNC(=O)OC(C)(C)C)cc1)C(=O)OCc1ccccc1	7%
CC(C)CCNCC(O)CON=C1c2ccccc2-c2ccccc21 (stereo not given)	35%
CCS(=O)(=O)c1ccc(-c2csc(-c3ccccc3Cl)n2)c(Cl)c1Cl	-11.1%
CC(c1ccc(F)cc1)n1cc(C(=O)NCc2ccccn2)nn1 (stereo not given)	-1.6%
CC(=O)O[C@@H]1[C@H]2[C@@H](C[C@@H](C)[C@@H]3CCC(=O)[C@@]13C)OC(=O)[C@@H]2C	6.6%
COC(=O)C1=CN(C(C)C)C=C(C(=O)OC)C1c1cc(Br)c(OC)c(OC)c1	0.5%
O=C(NC(=S)NCCC1=CCCCC1)c1ccccc1Br	74.9% (active)
CNc1nc(NCc2ccccc2)c2ccccc2n1	5.4%
O=C(Cn1ncn2c(cc3ccccc32)c1=O)NCCc1cccs1	-4.4%
CC(C)NC(=O)CN(CCc1ccccc1)S(C)(=O)=O	18.2%
Cc1ccc(-c2cc(C(=O)Nc3ccc(S(=O)(=O)Nc4onc(C)c4C)cc3)c3ccccc3n2)cc1	-14.3%
COc1ccc(C2c3sc(=O)[nH]c3SC3C4CCC(C4)C23)cc1 (stereo not given)	39.7%

Structure (SMILES)	inhibition
CCC(C)(C)n1nnnc1C(c1cccc(C#N)c1)N1CCN(c2cc(C)ccc2C)CC1 (stereo not given)	2.5%
CCCNC(=O)c1nnsc1S(=O)(=O)c1ccc(Cl)cc1	31.8%
COc1ccc(-c2sc(Nc3ccccc3)n[n+]2C)c(C)c1C	-7%
COC(=O)[C@H](Cc1ccccc1)NC(=O)N1CCCCC1C (stereo not given in full)	11.9%
COc1cc(NC(=O)CSCC(=O)Nc2cc(OC)cc(OC)c2)cc(OC)c1	-13.3%
COCCNC(=S)N(CCc1c(C)[nH]c2ccc(Cl)cc12)Cc1cccs1	21.1%
CC(NC(=O)CCc1nnc(CCCc2ccccc2)o1)c1ccccc1 (stereo not given)	-2.7%
S=c1[nH]nc(CSCc2ccccc2Cl)n1-c1ccccc1	1%
O=C(CSc1ncccn1)N1CCN(S(=O)(=O)c2ccccc2)CC1	9.7%
CC(=O)NC1=NN(C(C)=O)C2(S1)C(=O)N(C(C)=O)c1ccc(C)cc12 (stereo not given)	7.7%
N#Cc1c(N)nc2c(c1-c1ccccc1)CCC2	-2.3%
C=CCN1C(=O)N/C(=C/c2ccc(C)o2)C1=O	6.7%
COc1ccc(CCN2C(=O)c3[nH]nc(-c4ccccc4O)c3C2c2cccc(Cl)c2)cc1 (stereo not given)	4.8%
CCOC(=O)C(C)(C)N(Cc1ccc(Cl)cc1)S(=O)(=O)c1ccc(Cl)c([N+](=O)[O-])c1	44.2%
COc1ccc(C(C(=O)NCCC(C)C)N(CCCO)C(=O)c2snc(C(N)=O)c2N)cc1OC (stereo not given)	5%
Clc1ccccc1OCCn1ccnc1	1.9%
COc1ccc(-c2oc(/N=C/N3CCCC3)c(C#N)c2-c2ccc(OC)cc2)cc1	14.8%
CCCCC(=O)N(Cc1ccc(F)cc1)C1CCS(=O)(=O)C1 (stereo not given)	-2.9%
O=C(NCc1ccccc1)c1ccc(C2SCC(=O)N2Cc2ccccc2)cc1 (stereo not given)	4.1%
CCCCNC(=O)C(Sc1ccccc1)c1ccccc1 (stereo not given)	-9.3%
Cc1ccc(NC(=O)c2cc(S(=O)(=O)N3CCc4ccccc43)cn2C)cc1	6.1%
COc1ccc(NC(=O)CN(C)C(=O)C(C)Sc2ccccc2)cc1 (stereo not given)	8.3%
COc1ccc(C(CCNCc2ccc(F)cc2)c2ccc(F)cc2)cc1 (stereo not given)	45.1%

Reference: PubChem BioAssay AID2013 (Sanford-Burnham Center for Chemical Genomics, 2009)
